Among the data in PubChem BioAssay AID488969 (Vanderbilt High Throughput Screening Facility, 2010) are z-score values, retold here.

Molecules are shown by their SMILES. In all, about 110,000 compounds were measured (“z-score”: median about -0.1, highest 2% from about 2 on). The entries come from a sample that favours the highest values as a whole. The source made the active and inactive calls.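 How the source made its calls: active means z-score in the third read window above 3 or below -3; inactive means the rest.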

The target of the assay is Metabotropic glutamate receptor 8 (Rattus norvegicus) (UniProt P70579). The assay can be described thus: rat mGluR8 modulators via GIRK flux, primary screen, cell-based, thallium flux, HTS (AID 488969). The note with it: HEK293 rat mGluR8, GIRK (G protein-gated inwardly rectifying potassium channel) thallium flux, FluoZin2; at 10 µM; stronger effect = higher value; submaximal glutamate (EC20) added with thallium.
Sequence of Metabotropic glutamate receptor 8 (Rattus norvegicus) (P70579 whole entry, looked up): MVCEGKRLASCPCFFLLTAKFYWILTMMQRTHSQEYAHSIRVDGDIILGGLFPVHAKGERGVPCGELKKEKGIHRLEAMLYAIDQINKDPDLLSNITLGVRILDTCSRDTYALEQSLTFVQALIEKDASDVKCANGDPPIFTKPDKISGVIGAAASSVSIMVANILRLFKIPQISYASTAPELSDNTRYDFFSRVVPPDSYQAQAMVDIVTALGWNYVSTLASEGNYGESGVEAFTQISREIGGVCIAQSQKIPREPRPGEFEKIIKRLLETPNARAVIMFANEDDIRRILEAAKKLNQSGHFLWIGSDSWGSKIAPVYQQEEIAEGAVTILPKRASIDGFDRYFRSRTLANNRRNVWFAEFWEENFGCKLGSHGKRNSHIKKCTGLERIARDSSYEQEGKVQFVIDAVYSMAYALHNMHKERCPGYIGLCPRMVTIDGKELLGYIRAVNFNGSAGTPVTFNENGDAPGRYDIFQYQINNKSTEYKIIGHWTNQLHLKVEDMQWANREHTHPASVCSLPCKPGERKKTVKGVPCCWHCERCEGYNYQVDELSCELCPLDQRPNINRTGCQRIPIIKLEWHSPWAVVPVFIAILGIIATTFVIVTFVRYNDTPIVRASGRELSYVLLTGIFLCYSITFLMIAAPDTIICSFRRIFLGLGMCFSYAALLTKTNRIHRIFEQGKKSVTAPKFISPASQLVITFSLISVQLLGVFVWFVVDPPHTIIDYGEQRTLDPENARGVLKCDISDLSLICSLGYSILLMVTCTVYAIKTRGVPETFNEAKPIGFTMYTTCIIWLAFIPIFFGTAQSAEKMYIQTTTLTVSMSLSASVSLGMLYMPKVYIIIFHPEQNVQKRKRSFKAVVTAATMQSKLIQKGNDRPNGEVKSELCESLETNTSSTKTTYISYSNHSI
With `Cc1cccc2cc(CN(Cc3ccc(F)cc3)C(=O)C(F)(F)F)c3nnnn3c12`, the z-score was -0.681.

Molecule `CCOC(=O)c1nnc2c(Br)c(-c3ccccc3)nn2c1C` had a z-score of -0.554. As to `Cc1ccc(NC(=O)CCn2cccc2)cc1Cl`, the z-score was -0.079. Regarding `Cn1c(=O)c(C(=O)Nc2cccnc2)c(O)c2ccccc21`, the z-score is 1.29. Regarding `CCN(CC)CCCn1c(C)cc2c(c1=O)C(c1ccccc1)C(C#N)=C(N)O2` (stereo not given), the z-score is 0.538. In turn, `O=C(COc1ccccc1)N1CCN(S(=O)(=O)Cc2ccccc2)CC1` displayed a z-score of 0.0406. `O=C(N/N=C/c1c(Cl)cccc1Cl)c1ccc(F)cc1` had a z-score of -0.476. For the molecule `Cc1ccc(OCC(=O)N2CCc3ccccc32)cc1`, the z-score stood at -0.113. In turn, `C(=N\n1cnnc1)/c1nc2ccccc2[nH]1` registered a z-score of -0.217. On to `CC1CCN(CCCCOc2ccccc2Br)CC1`, for which the z-score is -0.0355. With `CCOc1cc(C(=O)OCC(=O)c2c(N)n(C)c(=O)n(C)c2=O)cc(OCC)c1OCC`, the z-score was -0.112. With `CC(C)n1c2ccccc2c2cc([N+](=O)[O-])ccc21` the figure was -0.11; with `CC1=CC(C)(C)n2c(O)c(N=NC(N)=S)c3cc(C)cc1c32`, 1.04; with `O=C(Nn1cnnc1)c1cc2cc(Br)ccc2oc1=O`, 4.37 (active).

`O=c1c2ccccc2nc(COc2ccccc2)n1/N=C/c1c[nH]c2ccccc12` had a z-score of -0.533.

In the case of `Cc1cc(C)c(S(=O)(=O)N(C)CC(=O)N2CCCCC2)c(C)c1`, the z-score stood at 0.255. As for `COc1ccc(OC)c(CCNC(=O)CN2C(=O)CC(C)(C)S(=O)(=O)c3ccccc32)c1`, the figure is 0.0628; as for `CN1CCN(C(=O)CN(c2cccc(Cl)c2)S(=O)(=O)c2ccccc2)CC1`, -0.681. Molecule `Cc1ccc(NC(=S)NCCO)c(C)c1` yielded a z-score of -0.044. In the case of `CC1=C(CC/C(C)=N/NC(N)=S)C(C)(C)CCC1`, the z-score was 1.85. Consider `Clc1ccc2[nH]c3c(NCC4CCCO4)ncnc3c2c1` (stereo not given), for which the z-score was -3.05 (active). In turn, `CC(=O)Nc1ccc(NC(=O)CSCc2cnn(-c3ccccc3)c2-n2cccc2)cc1` yielded a z-score of -0.225. For the molecule `CCN(CC)CCNC(=O)C12CC3CC(C)(CC(C)(C3)C1)C2`, the z-score was 0.873. On to `S=C(Nc1ccccc1)Nc1cc(Cl)ccc1Oc1ccccc1`, for which the z-score is 3.43 (active).

`COC(=O)C1CCCN1S(=O)(=O)c1ccc2ccccc2c1` (stereo not given) registered a z-score of 2.41. Turning to `CN(C(=S)NC(=O)CCCOc1ccc(Cl)cc1Cl)c1ccccc1`, the z-score was 4 (active). Turning to `COc1ccc(/C=N/NC(=O)C[n+]2ccccc2)c(OC)c1OC`, the z-score was -0.273. For `CCN(CC)CC(O)COc1ccc2c(c1)c(C(C)=O)c(C)n2-c1ccccc1` (stereo not given), the z-score is 2.25.

Molecule `CCOC(=O)Cn1c(C)cc(=O)c2cccc(C)c21` returned a z-score of -0.0778. On to `CCn1cc(CNC(=O)CCc2ccc(OC)cc2)cn1`, for which the z-score amounted to 0.0492. As for `CC1=C(C(=O)Nc2ccc(F)cc2)C(c2ccc(C)o2)C2=C(CC(C)(C)CC2=O)N1` (stereo not given), the figure is 0.288; as for `CCCc1cc(-c2n[nH]c(=S)n2CC(C)C)cs1`, 4.16 (active).

Take `O=C(Nc1nnc(-c2ccc3c(c2)CCCC3)o1)c1ccccc1Cl`: the z-score is 5.26 (active). Consider `CC(C)NS(=O)(=O)c1ccc(OCC(=O)Nc2ccc3c(c2)OCO3)c(Cl)c1`, for which the z-score was 3.09 (active). `CCc1cccc(CC)c1NC(=O)COC(=O)c1cccc(-c2ccc(OC(C)=O)cc2)c1`: the z-score was determined as -1.91. With `CCN(CCO)c1ncnc2c1sc1nc(CC(C)C)c3c(c12)CC(C)(C)OC3` the figure was -0.758; with `COC(=O)c1cc(-c2ccccc2)on1`, -1.87.

For `CCn1c(=N)n(CC(=O)c2ccco2)c2ccccc21`, the z-score is 0.33. Molecule `Cc1cccc(N2CCN(C(=O)c3ccoc3C)CC2)c1C` gave a z-score of -0.311. Molecule `CCOC(=O)CN1C(=O)C(C)(C)Oc2ccc(C(=O)NC(C)(C)CC)cc21` had a z-score of 0.0354. Regarding `CCN(CC)S(=O)(=O)c1ccc(-c2nnc(SCC(=O)Nc3ccc(OC)c(OC)c3)o2)cc1`, the z-score was 0.581. Molecule `Cc1cccc(NC(=S)NCC23C=CC(O2)C2C(=O)N(c4ccc(Cl)cc4)C(=O)C23)c1` (stereo not given) showed a z-score of -0.343. With `COc1cc(CNCCO)cc(Br)c1OCc1ccccc1Cl` the figure was 1.32; with `COc1ccc(C(=O)C2CCN(S(=O)(=O)c3ccc4c(c3)OCCO4)CC2)cc1`, 0.21; with `CCCCc1ccc(NC(=S)Nc2ccc(Nc3ccc(OC)cc3)cc2)cc1`, -0.0123. `Cn1cccc1CNC1CCCCC1` returned a z-score of 0.335.

The molecule `CN1CCC(=NNC(=O)C(=O)NC2CCCCC2)CC1` registered a z-score of 2.04.

In turn, `Cn1c(=O)[nH]c(=O)c2c1nc(N1CCCCC1)n2CCCSc1nnnn1-c1ccccc1` showed a z-score of -0.187. `C=CCn1c(SCC(=O)NCc2ccco2)nc2sc(C)c(C)c2c1=O` came in with a z-score of -0.948. Regarding `COc1ccc(Nc2nc(C)cc(C)c2C#N)cc1`, the z-score turned out to be 0.405.

`O=C(CCC(NC(=O)OCc1ccccc1)C(=O)OCC(=O)N1CCCCC1)OCC(=O)N1CCCCC1` (stereo not given) registered a z-score of 0.254. `CSc1ccc(C(=S)N2CCN(CCO)CC2)cc1` returned a z-score of 0.0369. Turning to `O=C(c1ccc(Br)o1)N1CCCc2ccccc21`, the z-score is -0.269. `O=C(Cn1[nH]c(=O)c2ccccc2c1=O)NC1CCCCCC1` came in with a z-score of 0.0122. As for `c1coc(CN(Cc2ccco2)c2ncnc3c2oc2ccccc23)c1`, the figure is -2.18; as for `COc1ccc(/C=C2\NC(=S)N(CC3CCCO3)C2=O)c(OC)c1C` (stereo not given), 2.32. As to `COc1ccc(CC(=O)N/N=C/c2cccn2-c2ccc([N+](=O)[O-])cc2)cc1OC`, the z-score came out at -0.892.

With `CCOC(=O)c1ccc(COC(=O)c2nonc2N)cc1`, the z-score was -0.0847. With `CCOc1ccc(OCC)c(NC(=O)C2CCN(S(=O)(=O)c3cccc4nonc34)CC2)c1` the figure was 0.0264; with `CCC(C)N=CC1=C(O)CC(c2ccccc2)CC1=O` (stereo not given), 2.05. In turn, `Cc1ccc(Cl)cc1NC(=O)Cn1cccc1` came in with a z-score of -0.44. On to `CCOc1nc(-c2ccc(Cl)cc2Cl)ccc1C#N`, for which the z-score is -0.211.

`Cc1ccc(NC(=O)CCSCCC(=O)Nc2ccc(C)c(C)c2)cc1C`: the z-score stood at -0.0616. Consider `CSc1ccccc1NC(=O)C1CC(c2ccccc2O)=NO1` (stereo not given), for which the z-score was -0.288. `CC(C)C(=O)NC(=S)NCC(=O)c1ccccc1`: the z-score came to -0.37. Regarding `O=C(Nc1nnc(-c2ccc(Cl)cc2)o1)Nc1ccccc1Cl`, the z-score was 1.85.

As to `CC(C)Cn1c(-c2csc3ccccc23)n[nH]c1=S`, the z-score is 0.509. Regarding `CCN(CC)S(=O)(=O)c1cc(Br)c(C)cc1OC`, the z-score was -0.159. With `CCOC(=O)N1CCN(C(=O)c2ccc3c(=O)n(CCC4=CCCCC4)c(=S)[nH]c3c2)CC1`, the z-score was found to be 0.221.

In turn, `OCCN1CCN(Cc2cc(Cl)c3cccnc3c2O)CC1` displayed a z-score of 0.225.

Molecule `Cn1c(CN2CCN(C(=O)c3ccccc3)CC2)nc2cc([N+](=O)[O-])ccc21` displayed a z-score of 0.0497. `O=C(CSc1nnc(-c2ccc(OC(F)F)cc2)o1)NC(=O)NCc1ccco1` registered a z-score of -0.253. As for `CCOC(=O)c1ccc(N2C(=O)CC(N3CCC(O)(c4ccc(Cl)cc4)CC3)C2=O)cc1` (stereo not given), the z-score is 0.433.

Consider `CCOC(=O)NCc1ccc(S(=O)(=O)Nc2ccc(C)cc2)cc1`, for which the z-score is 0.21. `Cn1c(SCc2nc(-c3ccc(Cl)cc3)no2)nnc1-c1ccco1` yielded a z-score of 0.0893. `N/C(=N\OC(=O)CCc1ccccc1)c1ccc(Br)cc1` returned a z-score of 0.12. Molecule `NC(=S)N=Nc1c(O)n(Cc2ccc(Br)cc2)c2ccccc12` came in with a z-score of -0.0836. With `CN1CCN(CC(=O)Nc2c(C(=O)C3CC3)oc3ccccc23)CC1` the figure was -0.346; with `Cc1cc(C)nc(NS(=O)(=O)c2ccc(N/C=C3\CCCC3=O)cc2)n1`, -0.331; with `O=C(Cn1c(=O)[nH]c2ccsc2c1=O)NC1CCCCC1`, -0.236.

`FC(F)(F)COc1nc(N2CCCCC2)nc(N2CCNCC2)n1` gave a z-score of 2.6. Molecule `O=C(NC(=S)Nc1ccccc1N1CCOCC1)c1ccc(-c2cccc(Cl)c2)o1` yielded a z-score of 0.758. `O=C(Nc1nnc(-c2ccc3c(c2)CCCC3)o1)C1CCCCC1` gave a z-score of -0.309. With `O=C(OCc1ccc([N+](=O)[O-])cc1)c1ccc(N2CCCC2)c([N+](=O)[O-])c1`, the z-score came out at 0.344. Consider `CC(=O)Nc1c(-c2ccccc2)nc2ncccn12`, for which the z-score was 2.69. Regarding `O=C(CSCC(=O)N1CCCCC1)Nc1nc(-c2ccc(Cl)s2)cs1`, the z-score is 2.68. Regarding `CCCN(CCC)S(=O)(=O)c1ccc(C(=O)Nc2nnc(CSC)o2)cc1`, the z-score is 0.35.

Molecule `O=C(Cn1nnc(-c2ccccc2F)n1)NCCc1ccccc1` came in with a z-score of -0.146. With `CCOC(=O)c1nn(-c2ccc(F)cc2)c2nc(Nc3ccccc3)cc(=O)n12` the figure was -0.123; with `CCCN1CCN(C(=S)Nc2ccccc2C(F)(F)F)CC1`, 2.17.

On to `CCc1ccc(-c2nc(CN3CCC(C(=O)N4CCN(c5ccccc5)CC4)CC3)c(C)o2)cc1`, for which the z-score amounted to 2.2. On to `O=c1cc(C(F)(F)F)oc2c1ccc1ccccc12`, for which the z-score is -0.211. As to `O=C(NC(=S)Nc1ccc(CN2CCOCC2)cc1)c1cccc([N+](=O)[O-])c1`, the z-score worked out at 2.19. `O=C1OC(Cc2ccncc2)C(O)=C1C1=NCCCN1` (stereo not given): the z-score amounted to -0.135. The molecule `COC(=O)c1cc(OC)c(OC)cc1NC(=O)c1ccc(C)o1` yielded a z-score of -0.653. The molecule `COc1ccc(N(C(=O)Cn2nnc(-c3ccc(Cl)cc3)n2)C(C(=O)NCC2CCCO2)c2ccc(C)cc2)cc1` (stereo not given) returned a z-score of -0.126. `CC(CNC(=O)c1cc(Cl)ccc1[N+](=O)[O-])NC(=O)c1cc(Cl)ccc1[N+](=O)[O-]` (stereo not given) came in with a z-score of -0.0709. The molecule `Cc1cc(C)nc(/N=C(\N)Nc2ccc([N+](=O)[O-])cc2)n1` showed a z-score of -0.477. Regarding `COc1ccc(-c2nsc3c(SCC(=O)Nc4cc(C)ccc4C)ncnc23)cc1`, the z-score was 0.00156. With `COc1cc(OC)cc(C(=O)NC(=S)NNC(=O)Cc2cccs2)c1` the figure was 2.21. Regarding `CC(=O)N1CCN(S(=O)(=O)c2ccc(S(=O)(=O)NC3CC3)cc2)CC1`, the z-score was determined as 2.05. `Nc1nc(CN2CCCCCC2)nc(Nc2ccccc2)n1` yielded a z-score of 0.00781.

In the case of `Cc1cc(NCCN2CCOCC2)n2nc(C)c(-c3ccc(Cl)cc3)c2n1`, the z-score turned out to be -0.362. In turn, `CCc1ccc(C(C)NC(=O)c2cc(C)oc2C)cc1` (stereo not given) showed a z-score of -0.386. Take `O=C(NCc1ccccc1)C(=O)Nc1nc(C23CC4CC(CC(C4)C2)C3)cs1`: the z-score is 3.44 (active). Turning to `NC(N)=NS(=O)(=O)c1ccc(NC(=S)NC(=O)c2sc3ccccc3c2Cl)cc1`, the z-score was 0.0467.

`CCC(=O)n1nc(-c2ccccc2)nc1N` yielded a z-score of -0.874. With `O=C(CSc1nc2cc(Cl)ccc2c(=O)n1Cc1ccco1)Nc1ccc(S(=O)(=O)N2CCOCC2)cc1` the figure was 2.05; with `COc1ccc(Oc2nc(C(F)(F)F)nc3ccccc23)cc1`, -0.576; with `O=C(CSCCc1ccccn1)Nc1ccc(Br)cn1`, -0.0969.
